Screens as filed in PubChem.
Only some compounds are listed: those with a hit (about 3.2% of all), similar ones and a draw of the others.
GDH-TPI counter = GDH-TPI coupled enzyme inhibition counter-screen; GDH-TPI coupled enzyme counterscreen, NADH absorbance; inhibition, % at 4.8 µM; hit rate 1.2% among 360,000; AID 588335; in the data active = inhibition above about 30%;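 also: 0% = DMSO wells and 100% = wells lacking the enzyme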
FBA Mtb inh = Mtb fructose-bisphosphate aldolase inhibition. inhibition, % at 1 µM. hit rate 2.3% among 360,000. P9WQA3. purified M. tuberculosis FBA, fluorescence read-out; in the data active = inhibition above about 27%;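 also: 0% = vehicle and 100% = reference inhibitor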
PrPC surface inh = inhibitors of human cell surface prion protein PrPC; TR-FRET read-out; hit rate 0.43% among 370,000; AID 720596; P04156; inhibition, % at 13.8 µM; in the data active = inhibition above about 24%; also: 0% = median of the test wells and 100% = reference compound wells
Yp Topo-I inh = inhibitors of Yersinia pestis topoisomerase I; Y. pestis Topo-I cleavage product accumulation, plate reader; hit rate 0.064% among 360,000; activity, % at 10 µM; in the data active = activity above about 50%, passing the limit was not always enough
TcdB inh = blocks C. difficile toxin B glycohydrolase activity; P18177; TcdB glycohydrolase enzymatic assay, plate reader; inhibition, % at 9.99 µM; hit rate 0.24% among 350,000; in the data active = inhibition above about 10%
PrPC confirm = confirmation of inhibitors of cell surface human prion protein; AID 743200; cell surface PrPC level, TR-FRET; inhibition, % at 13.8 µM; shares compounds with PrPC surface inh; hit rate 65% among 1,500; in the data active = inhibition above about 25%
LD9 cytotox = counter-screen for PrPc inhibitors: cytotoxicity in LD9 cells | hit rate 29% among 1,500 | inhibition, % at 13.8 µM | shares compounds with PrPC surface inh | luminescence viability; in the data active = inhibition above about 9.5%
* = called active by the depositor; nt = not tested or not shown.

SMILES | GDH-TPI counter | FBA Mtb inh | PrPC surface inh | Yp Topo-I inh | TcdB inh | PrPC confirm | LD9 cytotox
CC(C)CCNC(=O)COc1ccc2c3c(c(=O)oc2c1)CCC3 | 20 | 11 | 4 | -1 | nt | nt | nt
CCc1cc(=O)oc2cc(C)cc(OCC(=O)NC(Cc3c[nH]c4ccc(O)cc34)C(=O)O)c12 (configuration not stated) | 8 | 12 | -6 | 2 | -2 | nt | nt
Cn1nnnc1Sc1ncnc2scc(-c3ccc(F)cc3)c12 | 6 | 2 | -4 | 1 | nt | nt | nt
C[C@H](CO)N1C[C@H](C)[C@@H](CN(C)S(=O)(=O)c2ccc(Cl)cc2)Oc2c(NS(=O)(=O)c3ccc(F)cc3)cccc2C1=O | nt | nt | nt | nt | -9 | nt | nt
C[C@@H]1CN([C@@H](C)CO)S(=O)(=O)c2ccc(C#CCN(C)C)cc2O[C@H]1CN(C)Cc1ccc(F)cc1 | nt | nt | nt | nt | -1 | nt | nt
C[C@@H]1CN([C@@H](C)CO)C(=O)c2cc(NS(=O)(=O)c3ccc(F)cc3)ccc2O[C@@H]1CN(C)Cc1ccc2c(c1)OCO2 | nt | nt | nt | nt | -1 | nt | nt
CCCCCCCCCCCCCCCC[n+]1cccc2ccccc21 | -1 | 0 | 40* | 3 | 4 | 51* | 55*
COc1ccc(S(=O)(=O)N2CCOCC2)cc1C(=O)Nc1ccc(N2CCCCCC2)cc1 | 12 | 1 | 31* | 28 | -2 | 30* | 7
O=C(COc1ccc2ccccc2c1Br)NC(=S)Nc1cccc(CO)c1 | 7 | 0 | 61* | 23 | nt | 66* | -8
COc1ccc(NC(=O)N(C)C[C@@H]2Oc3c(NS(C)(=O)=O)cccc3C(=O)N([C@@H](C)CO)C[C@@H]2C)cc1 | nt | nt | nt | nt | 0 | nt | nt
C[C@H](CO)N1C[C@H](C)[C@H](CN(C)CC2CC2)Oc2cc(Br)ccc2S1(=O)=O | nt | nt | nt | nt | 1 | nt | nt
CC(C)(C)OC(=O)NCCC(=O)N/N=C/c1ccc2ncccc2c1 | 3 | 2 | -16 | 1 | 2 | nt | nt
CN1CCN(C(=O)C[C@H]2CC[C@@H]3[C@@H](COc4ccc(NC(=O)C5CCOCC5)cc4C(=O)N3C)O2)CC1 | nt | nt | nt | nt | 0 | nt | nt
CCCOc1ccc(C(CC(=O)O)NC(=O)c2sc3ccccc3c2Cl)cc1 (configuration not stated) | -6 | -8 | 43* | 6 | 1 | 34* | -5
CO[C@H]1CN(C)C(=O)c2cc(NC(=O)Nc3ccccc3)ccc2OC[C@H](C)N(C(=O)Nc2c(C)noc2C)C[C@H]1C | nt | nt | nt | nt | -1 | nt | nt
Cc1cc(=O)oc2cc(OCC(=O)NCCCN3CCOCC3)ccc12 | 12 | 15 | -1 | -1 | nt | nt | nt
COc1ccc(S(=O)(=O)NCc2ccc3c(c2)cc(C)n3C)cc1 | -1 | -1 | 38* | 18 | 2 | 41* | -2
O=C(C1CC1)N1[C@H](CO)[C@@H]2c3ccccc3N(S(=O)(=O)c3ccccc3)C[C@@H]21 | nt | nt | nt | nt | -1 | nt | nt
COc1ccc(/C=C\C(=O)NCc2ccc3c(c2)cc(C)n3C)cc1OC | 13 | -3 | 81* | 25 | -1 | 59* | -9
CC(C)NC(=O)N(C)C[C@@H]1Oc2c(NS(=O)(=O)c3cccs3)cccc2C(=O)N([C@@H](C)CO)C[C@H]1C | nt | nt | nt | nt | 0 | nt | nt
COc1ccc(C(N)c2csc(NC(=O)Nc3ccccc3C(C)(C)C)n2)cc1 (configuration not stated) | 8 | 3 | 30* | 7 | -4 | 7 | -6
COc1ccc(NC(=O)c2cccc(-c3ccc(O)cc3)c2)cn1 | -2 | 3 | 33* | -10 | 0 | 14 | 5
C[C@@H]1CN([C@@H](C)CO)C(=O)c2cc(NC(=O)CCCN(C)C)ccc2O[C@@H](C)CCCCO[C@@H]1CN(C)S(C)(=O)=O | nt | nt | nt | nt | -1 | nt | nt
Nc1nc2ccc(Cl)cc2cc1C(=O)NCc1ccccc1Br | nt | nt | 49* | nt | nt | 81* | -2
CC(=O)c1sc(C(C)(C)C)cc1NC(=O)c1ccccc1C(=O)O | 15 | 2 | 36* | 4 | -3 | 81* | -1
SMILES | GDH-TPI counter | FBA Mtb inh | PrPC surface inh | Yp Topo-I inh | TcdB inh | PrPC confirm | LD9 cytotox
CCOc1ccc(C(=O)Nc2cnn(Cc3ccc(Cl)c(Cl)c3)c2)cc1 | 2 | -1 | 27* | -4 | 1 | 23 | -4
CN(C)CCCNC(=O)[C@@H]1[C@@H](CO)[C@@H]2Cn3c(ccc(-c4ccccc4)c3=O)[C@H]1N2C(=O)CC1CC1 | nt | nt | nt | nt | 0 | nt | nt
Cc1ccc(NC(=O)CCSc2nnc(-c3ccco3)o2)cc1 | -1 | 3 | 10 | 0 | nt | nt | nt
O=C(c1ccc(Cl)c(Cl)c1)c1cc(-c2ccccn2)c(N2CCOCC2)s1 | 23 | -2 | 41* | 21 | nt | 52* | 5
CC(C)Oc1ccc(C(=O)/C=C2/C(=O)Nc3ccccc32)cc1 | 12 | 2 | 34* | 9 | 1 | 9 | -11
Cc1cc(OCC(=O)N(C)c2ccccc2)cc2c1C(=O)CC(C)(C)O2 | 1 | 8 | 0 | 8 | 1 | nt | nt
CCc1nc2c(OCCC3CCCCC3)cccn2c1N(C)C(=O)c1cccs1 | 1 | -2 | 27* | 23 | -2 | 17 | -12
COc1ccc(NC(=O)Nc2ccc3c(c2)[C@H]2C[C@H](CC(=O)NCCc4ccccc4)O[C@H](CO)[C@H]2O3)cc1 | nt | nt | nt | nt | -2 | nt | nt
CCOc1ccccc1N=C1SCC(C)N1C(=O)C1CCN(c2ncnc3sc(C)c(C)c23)CC1 (configuration not stated) | 6 | -1 | 40* | 19 | 2 | 56* | -7
O=C(N/N=C/c1cccc(F)c1)c1cc(-c2ccco2)nc2ccccc12 | 16 | 23 | -2 | -9 | nt | nt | nt
Cc1n[nH]c(=S)c2nn(-c3cccc(Cl)c3)c(C)c12 | nt | nt | 36* | nt | nt | 67* | -4
C[C@H](NC(=O)C[C@@H]1C[C@H]2c3cc(NC(=O)NC4CCCCC4)ccc3O[C@H]2[C@H](CO)O1)c1ccccc1 | nt | nt | nt | nt | -1 | nt | nt
N#Cc1c(N2CCSCC2)nsc1-c1ccccc1Cl | 4 | 1 | 27* | 31 | -3 | 23 | -7
CC(C)(C)CCNc1nc(-c2ccccn2)nnc1-c1ccccc1 | nt | nt | 28* | nt | nt | 27* | 34*
CC(=O)N1CC(=O)N2[C@@H](CO)[C@H](c3ccc(C#CC(C)C)cc3)[C@@H]2C1 | nt | nt | nt | nt | 1 | nt | nt
Brc1ccc(-c2ccc(CNCc3ccccn3)o2)cc1 | -15 | 1 | 30* | 7 | 0 | 49* | -3
CN(C)S(=O)(=O)Oc1cccc(C(=O)Nc2cccc(Cl)c2)c1 | -10 | -3 | 24* | -3 | nt | 22 | 20*
CCOc1ccc(C2NC(=O)NC(c3ccccc3)=C2C(C)=O)cc1OC (configuration not stated) | 2 | 1 | 27* | -2 | 2 | 21 | 1
Nc1ncnc2c1cnn2-c1ccccc1 | 2 | 8 | 0 | 3 | nt | nt | nt
